According to PubChem BioAssay AID1159580 (chemical genetic matrix, 2015):
In all, about 5,500 compounds went through this assay and about 2,000 (36%) were called active. Not shown: some 18% with an inconclusive outcome. Cut-off read from the data, not from the text of the source: active = normalized growth mostly below about 0.91 (no sharp cut-off); inconclusive = no clear call, values can overlap the other calls; inactive = mostly above about 0.92. This is one part of the list.

Experiment: chemical genetic growth profiling, strain panel (AID 1159580);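 note: tested at 20 µM; growth read once vehicle control cultures reached saturation at 30 °C; 1 = growth at the plate median or of vehicle wells; lower values mean less growth of the strain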
Conditions: S. cerevisiae deletion strains, growth OD
[1] = locus YDL101C, strain DUN1, active compounds read low
[2] = locus YHR030C, strain SLT2, active compounds read low

Measured: normalized growth

Cc1ccc(NC(=O)c2c(F)cccc2Cl)c(C(=O)Nc2ccc(F)cc2)c1
inactive: locus YAL013W, strain DEP1, active compounds read low 0.993 | locus YBR229C, strain ROT2, active compounds read low 0.998 | [1] 1.02 | locus YDR150W, strain NUM1, active compounds read low 1.02 | locus YEL061C, strain CIN8, active compounds read low 0.987 | locus YGR078C, strain PAC10, active compounds read low 1.02 | locus YGR229C, strain SMI1, active compounds read low 1.01 | [2] 1.06 | locus YHR087W, strain rtc3, active compounds read low 0.976 | locus YJR043C, strain POL32, active compounds read low 1.02 | locus YJR075W, strain HOC1, active compounds read low 1.01 | locus YLR039C, strain RIC1, active compounds read low 0.868 | locus YLR058C, strain SHM2 (second series), active compounds read low 0.995 | locus YLR085C, strain ARP6, active compounds read low 1.03 | locus YLR262C, strain YPT6, active compounds read low 0.933 | locus YML094W, strain GIM5, active compounds read low 1.01 | locus YMR219W, strain ESC1, active compounds read low 1 | locus YMR263W, strain SAP30, active compounds read low 1 | locus YMR307W, strain GAS1, active compounds read low 1.1 | locus YNL153C, strain GIM3, active compounds read low 1.03 | locus YNL298W, strain CLA4 (second series), active compounds read low 1.02 | locus YNL322C, strain KRE1, active compounds read low 0.997 | locus YNR030W, strain Alg12, active compounds read low 1 | locus YOL006C, strain TOP1, active compounds read low 1.02 | locus YPL055C, strain LGE1, active compounds read low 0.952 | locus YPL241C, strain CIN2, active compounds read low 1.03 | locus YPR135W, strain CTF4, active compounds read low 1.05

Cc1ccc(NC(=O)c2ccccc2N=Cc2cc(Cl)cc(Cl)c2O)c(N=Cc2cc(Cl)cc(Cl)c2O)c1
inactive: locus YAR019C, strain CDC15, active compounds read low 0.926 | locus YBL105C, strain PKC1, active compounds read low 0.926 | locus YBR135W, strain CKS1, active compounds read low 0.921 | locus YBR136W, strain MEC1, active compounds read low 0.927 | locus YBR160W, strain CDC28, active compounds read low 0.934 | locus YDL017W, strain CDC7, active compounds read low 0.927 | locus YDL028C, strain MPS1, active compounds read low 0.927 | [1] 0.962 | locus YDL108W, strain KIN28, active compounds read low 0.925 | locus YDL132W, strain cdc53, active compounds read low 0.937 | locus YDR052C, strain DBF4, active compounds read low 0.93 | locus YDR054C, strain cdc34, active compounds read low 0.911 | locus YDR226W, strain ADK1, active compounds read low 0.925 | locus YFL009W, strain cdc4, active compounds read low 0.93 | locus YFL029C, strain CAK1, active compounds read low 0.909 | locus YFR003C, strain YPI1, active compounds read low 0.913 | locus YFR028C, strain CDC14, active compounds read low 0.933 | locus YIL147C, strain SLN1, active compounds read low 0.914 | locus YJL128C, strain PBS2, active compounds read low 0.885 | locus YJR016C, strain ILV3, active compounds read low 0.934 | locus YKL193C, strain SDS22, active compounds read low 0.924 | locus YMR001C, strain CDC5, active compounds read low 0.925 | locus YMR277W, strain FCP1, active compounds read low 0.935 | locus YNL006W, strain LST8, active compounds read low 0.931 | locus YNL161W, strain CBK1, active compounds read low 0.906 | locus YNL207W, strain RIO2, active compounds read low 0.922 | locus YNL222W, strain SSU72, active compounds read low 0.929 | locus YOL078W, strain AVO1, active compounds read low 0.928 | locus YOR329C, strain SCD5, active compounds read low 0.913 | locus YPL209C, strain IPL1, active compounds read low 0.929 | locus YPR025C, strain CCL1, active compounds read low 0.928 | locus YPR106W, strain ISR1, active compounds read low 0.936 | locus YPR111W, strain DBF20, active compounds read low 0.916 | strain NNK1, active compounds read low 0.91 | strain TSCII, active compounds read low 0.922
active: locus YDL214C, strain PRR2, active compounds read low 0.459 | locus YDR477W, strain SNF1, active compounds read low 0.284 | locus YER123W, strain YCK3, active compounds read low 0.252 | locus YER133W, strain GLC7, active compounds read low 0.365 | locus YFR019W, strain FAB1, active compounds read low 0.598 | locus YGR040W, strain KSS1, active compounds read low 0.377 | locus YGR052W, strain FMP48, active compounds read low 0.363 | locus YGR092W, strain DBF2, active compounds read low 0.123 | [2] 0.213 | locus YHR079C, strain IRE1, active compounds read low 0.201 | locus YHR082C, strain KSP1, active compounds read low 0.293 | locus YHR205W, strain SCH9, active compounds read low 0.166 | locus YJL095W, strain BCK1, active compounds read low 0.218 | locus YJL157C, strain FAR1, active compounds read low 0.272 | locus YJR066W, strain TOR1 (second series), active compounds read low 0.51 | locus YJR066W, strain TOR1, active compounds read low 0.237 | locus YKL048C, strain ELM1, active compounds read low 0.422 | locus YKL067W, strain YNK1, active compounds read low 0.359 | locus YKL101W, strain HSL1, active compounds read low 0.387 | locus YKL203C, strain TOR2, active compounds read low 0.37 | locus YLR113W, strain HOG1, active compounds read low 0.247 | locus YLR133W, strain CKI1, active compounds read low 0.28 | locus YLR403W, strain SFP1, active compounds read low 0.131 | locus YML070W, strain DAK1, active compounds read low 0.32 | locus YMR205C, strain PFK2 (second series), active compounds read low 0.348 | locus YNL020C, strain ARK1, active compounds read low 0.198 | locus YNL183C, strain NPR1, active compounds read low 0.254 | locus YNL307C, strain MCK1 (second series), active compounds read low 0.188 | locus YOL136C, strain PFK27, active compounds read low 0.25 | locus YOR061W, strain CKA2, active compounds read low 0.197 | locus YOR119C, strain RIO1, active compounds read low 0.39 | locus YOR231W, strain MKK1, active compounds read low 0.255 | locus YPL031C, strain PHO85, active compounds read low 0.291 | locus YPL153C, strain RAD53, active compounds read low 0.324 | locus YPL204W, strain HRR25, active compounds read low 0.313 | locus YPL256C, strain CLN2, active compounds read low 0.294
